Screening results (PubChem)
KinaseGlo FLuc: blocks Kinase-Glo luciferase, a counter-screen artifact; Q27757; hit rate 0.28% among 200,000; AID 1379; Potency, µM (doses to about 38.3 µM), without a hit: at the highest dose activity change, negative = inhibition, actives largely listed as inhibitors; Kinase-Glo luciferase, ATP luminescence, 8 min; note: % is set by controls: 0 for no effect and ±100 for the full control effect; nearly all actives have a fitted effect of over 60% in size
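Kinase-Glo luciferase light output from ATP and luciferin was measured with 10 uM ATP, within the enzyme's linear range. Buffer: 50 mM imidazole pH 7.2, 50 mM KCl, 7 mM MgCl2, 0.01% Tween 20, 0.05% BSA; luminescence read after 8 min at ambient temperature.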
NPC1 prom act: activators of NPC1 promoter | Huh7 NPC1 promoter luciferase reporter, 24 h | Potency, µM (top dose mostly 9.22 µM), inactives show at the top dose activation, hits mostly activators | hit rate 2.4% among 320,000 | AID 485313; note: % of control where 0% means no effect; nearly all actives have a fitted effect of over 60% in size
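Compounds in DMSO were transferred onto Huh7 NPC1-luciferase reporter cells pre-incubated 2 h; after 24 h at 37 °C, Amplite reagent was dispensed and luminescence recorded 10 min later.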
SMN2 splice enh: enhancers of SMN2 splice variant expression; Potency, µM (top dose mostly 46.1 µM), for inactives: at the top dose activity change, positive = activation, most hits filed as activators; AID 1458; HEK293 SMN2-luciferase splicing reporter, luminescence, 30-36 h; hit rate 2.8% among 210,000; note: % of control where 0% means no effect; nearly all actives have a fitted effect of over 55% in size
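qHTS luciferase splicing reporter: luminescence rises when SMN2 exon 7 is included in transfected HEK293 cells. Compound exposure lasted 30-36 h at 37C, with 4.5 mM final sodium butyrate as control, followed by a ONE-Glo read.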
Rab9 promoter act: Rab9 promoter activation; Huh7 Rab9 promoter-luciferase reporter, luminescence, 24 h; Potency, µM (top dose mostly 9.22 µM), for inactives: at the highest dose activation, negative = inhibition, actives largely listed as activators; hit rate 2.8% among 320,000; note: % of control where 0% means no effect; nearly all actives have a fitted effect of over 60% in size
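Measured in stably transfected Huh7 cells bearing a Rab9 promoter–luciferase construct: 24 h compound treatment at 37 °C, followed by luminescence detection.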
FLuc counter: counter-screen for miR-21 project: firefly luciferase inhibitors or activators | P08659 | purified FLuc, Km substrates, luminescence inhibition | Potency, µM (top dose mostly 57.5 µM), without a hit: at the top dose activity change, negative = inhibition, actives largely listed as inhibitors | hit rate 6.9% among 360,000 | AID 588342;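 note: plate controls were vehicle for no effect and reference inhibitor for full effect; nearly all actives have a fitted effect of over 55% in size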
Target sequence (P08659 whole entry, looked up): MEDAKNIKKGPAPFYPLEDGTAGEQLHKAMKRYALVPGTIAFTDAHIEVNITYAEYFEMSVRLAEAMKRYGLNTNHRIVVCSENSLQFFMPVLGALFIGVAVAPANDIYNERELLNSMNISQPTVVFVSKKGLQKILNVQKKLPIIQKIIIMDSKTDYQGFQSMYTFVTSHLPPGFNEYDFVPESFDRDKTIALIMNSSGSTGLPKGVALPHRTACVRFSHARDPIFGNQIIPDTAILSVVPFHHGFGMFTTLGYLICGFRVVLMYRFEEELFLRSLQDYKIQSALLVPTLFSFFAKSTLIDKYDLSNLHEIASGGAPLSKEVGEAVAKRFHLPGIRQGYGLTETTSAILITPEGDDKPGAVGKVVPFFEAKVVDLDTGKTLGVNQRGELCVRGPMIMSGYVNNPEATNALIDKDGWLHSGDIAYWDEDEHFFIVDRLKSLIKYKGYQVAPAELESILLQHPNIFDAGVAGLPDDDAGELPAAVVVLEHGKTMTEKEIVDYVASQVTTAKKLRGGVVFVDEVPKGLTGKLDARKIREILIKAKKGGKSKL
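Purified P. pyralis luciferase (10nM final) with 10uM D-luciferin and 10uM ATP (Km levels) in 50mM Tris acetate pH 7.5, 10mM Mg acetate, 0.01% Tween-20, 0.05% BSA; qHTS 6-point titration, ~60 µM downward; luminescence read.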
Numbers without * were called inactive; ? = inconclusive; . = not tested or not shown; [ ] = another dose, or the depositor's remark. Rows were chosen to be rich in hits. Some 7.3% of all compounds tested hit in one or more screens of this group. Calls come from the whole dose curve; as a rule, active = well fitted curve in the direction sought with a large enough effect; inconclusive = small, poorly fitted or top-dose-only effect, or another doubt; inactive = no such curve, though single readings can be large; an effect the other way counts as inactive or inconclusive. Potency is the fitted concentration of half-maximal effect.

SMILES | KinaseGlo FLuc | NPC1 prom act | SMN2 splice enh | Rab9 promoter act | FLuc counter
C/C(=N\NS(=O)(=O)c1ccccc1)c1cccc(NC(=O)c2cccc(Cl)c2)c1 | 3% | 2% | -1% | -3% | 24µM*
Cc1ccc(-c2onc(C)c2C)cc1S(=O)(=O)NC1CCC(C)CC1 (centres undefined) | . | . | . | . | -3%
CCCCC(=O)Nc1cc(C)c(NC(=O)c2ccco2)cn1 | . | 1% | . | 0% | -6%
CN=Cc1sc2ccccc2c1O | -3% | 1% | -11% | 4% | -18%
CC1CCc2c(sc(NC(=O)C3=COCCO3)c2C(N)=O)C1 (centres undefined) | . | 2.5µM* | . | 1.6µM* | 0.76µM*
CC(=O)c1cccc(NC(=O)c2nc3ccccc3n(C)c2=O)c1 | . | . | 23% | . | 3.8µM*
Cc1nn(-c2ccccc2)c(C)c1/C=N/NC(=O)c1cc(C2CC2)[nH]n1 | -3% | 3% | ? | 3% | 17µM*
COc1ccc(C(=O)Nc2nc(N)n(-c3ccccc3)n2)cc1 | -3% | 4% | 2% | 4% | 17µM*
CCn1c(SCc2ccc(F)cc2Cl)nnc1-c1nonc1NC(C)=O | . | . | . | . | -8%
CCOC(=O)c1c(C)oc2nc(C)nc(NCCc3ccc(OCC)cc3)c12 | . | . | . | . | 2%
Fc1cccc(Cn2ccc(-c3ccc4c(c3)OCO4)n2)c1 | 0% | 28% | ? | 26% | 21µM*
CCOc1ccc(-c2cc(C(=O)Nc3ccc4c(c3)OCCO4)c3ccccc3n2)cc1 | ? | 25% | ? | ? | 2.4µM*
S=C(c1ccc(-c2ccc(Cl)cc2Cl)o1)N1CCCCC1 | 3% | ? | 13µM* | 2.8µM* | 4.8µM*
COc1ccc(Cl)cc1NC(=O)CSc1nc(-c2ccco2)cc(C(F)(F)F)n1 | . | . | 3% | . | -2%
CC1=NNC(=S)NCCCN2CCN(CCCNC(=S)NN=C(C)C=NNC(=S)NCCCN3CCN(CCCNC(=S)NN=C1)CC3)CC2 | -5%[7.66 µM] | . | -1%[9.22 µM] | . | .
C#CCNC(=O)c1ccc(OCc2ccccc2)cc1Cl | -15% | 5% | -13% | 27% | ?
CCOC(=O)c1c(C)[nH]c(C)c1S(=O)(=O)N1CCC(C(=O)Nc2cc(Cl)ccc2OC)CC1 | . | . | . | . | -13%
CCOc1ccc2nc(N3CCN(C(=O)c4ccco4)CC3)sc2c1 | . | . | . | . | 21µM*
O=[N+]([O-])c1ccc2nc(-c3ccccc3)[nH]c2c1 | -24% | 2.8µM* | 7.1µM* | 2.5µM* | 5.4µM*
COc1cc(C=O)ccc1OCCCOc1ccccc1[N+](=O)[O-] | 2% | 1% | ? | -4% | ?
CCOCC(=O)Nc1ccc(Br)c(C)c1 | 1% | 16% | 6% | ? | ?
O=C(CN1C(=O)S/C(=C\c2ccccc2)C1=O)Nc1cc([N+](=O)[O-])ccc1O | . | 3% | . | 11% | 13µM*
O=C(CSc1nnc2[nH]c(=O)cc(-c3ccccc3)n12)Nc1cc(C(F)(F)F)ccc1Cl | . | . | . | . | 0.21µM*
COc1cccc2cc(-c3csc(NC(=O)CCC(=O)NCCCN4CCC(C)CC4)n3)c(=O)oc12 | . | 1.4µM* | . | 0.71µM* | 9.5µM*
O=C(Nc1cccc(Cl)c1)OCCOc1ccccc1 | . | ? | . | ? | 21µM*
SMILES | KinaseGlo FLuc | NPC1 prom act | SMN2 splice enh | Rab9 promoter act | FLuc counter
O=C(Nc1ccc(Cl)c(Cl)c1)Nc1ccccn1 | . | 3.2µM* | . | 4.5µM* | ?
CCOc1cccc(C(=O)Nc2ccc3[nH]ncc3c2)c1 | . | 2.8µM* | . | 2µM* | 5.4µM*
CS(=O)(=O)c1ccc2nc(NC(=O)c3ccc(Cn4cc(Br)cn4)o3)sc2c1 | . | ? | . | 20% | 4.8µM*
COC(=O)/C=C/COc1ccccc1[N+](=O)[O-] | -3% | 24% | 9% | ? | 21µM*
Cc1cc2cc(OCc3ccccc3)ccc2n1C | . | 2µM* | . | 3.2µM* | 5.4µM*
COc1cc(N2Cc3ccccc3C2)ccc1C=O | . | ? | . | ? | 21µM*
CCc1ccc(C(=O)Cc2cc3cccc(OC)c3oc2=O)cc1 | . | ? | . | ? | 15µM*
O=C(NC1CCN(C(=O)Nc2cccc(F)c2)CC1)c1ccco1 | . | 3% | . | 9% | -2%
Cc1ccc(C(=O)N2CCC(N3CCN(Cc4ccc(F)cc4)C(=O)C3=O)CC2)cc1 | . | . | . | . | -5%
COc1ccccc1Nc1nc(-c2cccnc2)cs1 | . | ? | . | ? | 13µM*
CCOC(=O)c1c(-c2ccccc2)oc2ccc(NS(=O)(=O)c3cc(C)c(C)cc3C)cc12 | . | . | -6% | . | -2%
O=C(CSc1nnc(-c2ccccc2)o1)c1cccc([N+](=O)[O-])c1 | . | . | 4% | . | -2%
Cc1ccc(CN2CCN(C3CCN(C(=O)Nc4ccc(C)cc4Cl)CC3)C(=O)C2=O)cc1 | . | . | . | . | -3%
CCN(c1ccccc1)c1ncnc2c1cnn2-c1ccc(OC)cc1 | . | . | . | . | 6.7µM*
Cc1nc(C)c(C(=O)N/N=C/c2cn(C)c3ccccc23)s1 | -3% | -3% | -4% | 8% | 17µM*
O=C(NC(=S)Nc1ccccc1O)c1ccc(-c2ccc(Cl)cc2)o1 | -1% | -2% | -5% | -8% | 4%
Cc1ccc(C2CCN(C(=O)Nc3ccccc3)C2)cc1 (centres undefined) | -1% | 4.5µM* | ? | 4µM* | 12µM*
O=C(CS(=O)(=O)Cc1ccccc1)N1CCc2ccccc21 | -1% | 16% | 26% | 16% | -15%
Cc1cccc(CN2CCC(CNC(=O)c3c(C)oc4ncnc(N5CCCCC5)c34)CC2)c1 | . | . | . | . | -1%
CCOc1ccccc1NC(=O)COc1cccc2c(=O)n(CCOC)ccc12 | . | . | . | . | 1%
O=c1cc(-c2ccccc2)n2c(SCc3cccc([N+](=O)[O-])c3)nnc2[nH]1 | . | . | . | . | -18%
CC(C)c1ccc(OCc2nc(-c3ccccn3)no2)c(Br)c1 | -5% | 0.4µM* | 6.3µM* | 0.45µM* | 0.95µM*
Cc1ccc(C(=O)CCC(=O)Nc2ccc(C)cc2C)cc1 | . | . | . | . | -6%
O=C(NC1CCCCCC1)C(=S)NC1CCCCC1 | -5% | 2.5µM* | -36% | -4% | 5.4µM*
Cc1cccc(C)c1NS(=O)(=O)c1ccc(NS(=O)(=O)c2ccc3c(c2)OCCO3)cc1 | . | . | 7% | . | ?
SMILES | KinaseGlo FLuc | NPC1 prom act | SMN2 splice enh | Rab9 promoter act | FLuc counter
CC(C)(C)OC(=O)N1CCC(c2c(C(=O)NCCN3CCOCC3)cnn2-c2cccc(Cl)c2)CC1 | . | . | . | . | -2%
CCc1cccc(NC(=O)Cn2c(=O)n(CC3CCC(C(=O)NC)CC3)c(=O)c3sccc32)c1 (centres undefined) | . | . | . | . | -7%
CCC(=O)Nc1nc(C)c(-c2csc(Nc3cccc(O)c3)n2)s1 | . | 13% | . | 2% | 11µM*
Cc1ccsc1C(=O)OCC(=O)N1CCOCC1 | -28% | 26% | ? | 24% | -17%
Nc1ccc2c(c1)C(=O)C(=O)c1ccccc1-2 | ? | -34% | -62% | -41% | ?
N#C/C(=C/c1ccc(N2CCCCC2)o1)C(=O)Nc1ccc(Cl)cc1 | -1% | 2µM* | 3.2µM* | 2.2µM* | 0.6µM*
CCCOc1ccc(CNC(=O)Cc2cccs2)cc1 | . | ? | . | ? | 19µM*
